Source: PubChem BioAssay AID602476 (National Center for Advancing Translational Sciences (NCATS), 2012)
Records with an inconclusive call do not appear. Activity calls are given as the source filed them. Calls come from the whole dose curve; as a rule, active = well fitted activation curve with a large enough effect; inconclusive = small, poorly fitted or top-dose-only effect; inactive = flat fitted curve, though single readings scatter.

Assay: FLuc inhibitory activity for the follow-up compounds in a cell-based translational read-through assay
Details: GripTite 293 FLucUGA read-through, luminescence, 48 h; series mostly up to 38.3 µM
From the text: NCGC Assay Overview: Firefly (Photinus pyralis) luciferase is one of the most commonly used transcriptional reporters. It is considered one of the more dynamically responsive reporters - that is, responsive to changes in reporter transcription - as it requires no post-translational modifications and is enzymatically active directly after protein synthesis (Wood, 1998). With no endogenous expression in mammalian cells and without the requirement of external excitation, it offers very little background signal, thus generally providing excellent signal to background for most assays. Previous profiling work to determine the prevalence of compounds that affect FLuc enzymatic activity (PubChem AID 411) identified that ~3% of the MLSMR library (then at ~72K) inhibited FLuc (Auld et al., 2008). […] Of the compounds identified in this profile that inhibited FLuc, 151 compounds were selected for further analysis, in an effort to better understand their mode of inhibiting FLuc. The assay described here was to determine the activity of the compounds in a cell-based firefly luciferase reporter gene assay originally designed to identify compounds that enchanced translational read-through of a FLuc cDNA that contained a premature stop codon (Auld et al., 2009; Auld et al., 2010). Compounds that enhance translational read-through or compounds that stabilize FLuc intracellularly are identified as active compounds in the assay.
NCGC Assay Protocol Summary: Reagents: Transient transfection of FlucUGA construct: TransFast Transfection Reagent (Promega #E2431); FLucUGA construct (refer to Auld et al., 2009) #GripTite 293 MSR Cell Line (Invitrogen #R795-07) #Complete growth media: DMEM (Invitrogen #11965), 10% HIFBS, 0.1mM MEM NEAA, 5mL/L pen-strep (of 5000U/mL stock), 600ug/mL Geneticin #Assay media: DMEM without phenol red (Invitrogen #21063), 5% charcoal-stripped HIFBS (Hyclone #SH30071.03), 0.1mM MEM NEAA In-house detection reagent: 300mM Tris-HCl, 300mM Trizma base, 300mM MgCl, 1% Triton-X100, 5mM DTT, 500uM Coenzyme A trilithium salt (Sigma #C3019),450uM ATP (Sigma #A7699), 1mM D-luciferin sodium salt monohydrate (Biosynth #L8240) Control compounds used were two known firefly luciferase inhibitors (3-(5-(3-chlorophenyl)-1,2,4-oxadiazol-3-yl)benzoic acid and 5-(2-fluorophenyl)-3-phenyl-1,2,4-oxadiazole), and DMSO. Assay Summary: Transient transfection of FlucUGA construct: Day 1: GripTite cells were plated in T175 flasks at a density of 1.75 x 10^7 cells/T175 flask in complete growth media without Geneticin and allowed to grow ON in a 37 degrees Celsius incubator. Day 2: Cells in T175 flask were transfected - with 10ug of DNA and 30uL Transfast in 12mL complete growth media without serum and without Geneticin for 4 hours at 37 degrees Celsius. After incubation, cells were trypsinized, spun down, and resuspended to a concentration of 3.3 x 10^5 cells/mL in assay media. 6uL of cells in assay buffer were dispensed at 2000cells/well (3.3 x 10^5 cells/mL) into Greiner solid-white TC-treated 1536-well plates using a Multidrop Combi (Thermo Fisher Scientific). Plates were incubated for one hour at 37 degree Celsius, 95% humidity, 5% CO2. These assay plates were then treated with 23nL of compound or DMSO using a Kalypsys pin tool, which allows for delivery of a 12-point titration of each compound to the assay plate, with a final compound concentration ranging from approximately ~38uM to 0.2nM. Assay plates were then incubated for 48 hours. After incubation, plates were washed three times with DPBS (7uL/well). After the third wash, 6uL of DPBS was added to each well. 3uL of 3X luciferase detection reagent was then added to each well using a flying reagent dispenser (FRD). After a 15 minute incubation to allow for cell lysis, luciferase activity was measured using a ViewLux CCD imager (PerkinElmer), with an average exposure time of 2-12 seconds.

Potency, active:
COc1ccc(-c2cccc(C(=O)Nc3cccc(C(=O)O)c3)c2)cc1 11300 nM
Nc1ccccc1-c1nc2ccccc2s1 17900 nM
O=C(Nc1c(Cl)cc(Cl)cc1-c1nc2ccccc2s1)c1ccc(Br)o1 3180 nM
O=C(O)c1cccc(NC(=O)c2ccc(Cl)c(S(=O)(=O)N3CCCCCC3)c2)c1 711 nM
COc1ccc(-c2nc3ccccc3s2)cc1O 5650 nM
c1ccc2sc(-c3ccc4c(c3)OCO4)nc2c1 1260 nM
CCCC(=O)Nc1nc2ccc(OCC)cc2s1 12600 nM
Nc1ccc2nc(-c3ccccc3)sc2c1 4000 nM
Cc1ccc(C(=O)Nc2cccc(C(=O)O)c2)cc1S(=O)(=O)N1CCCC1 2000 nM
COc1ccc2nc(NC(=O)c3cnccn3)sc2c1 565 nM
Cc1ccc2nc(-c3ccc(N)cc3)sc2c1 40 nM
CCOc1ccc2nc(NC(=O)c3cccnc3)sc2c1 14200 nM
CC(C)(C)C(=O)Nc1ccc(-c2nc3ccccc3s2)cc1 31.8 nM
Nc1ccc(-c2nc3ccc(C(=O)O)cc3s2)cc1 283 nM

Potency, inactive:
O=C(O)c1ccccc1NC(=O)c1ccccc1Nc1ccccc1
COc1cc(OC)cc(C(=O)Nc2ccc(-c3nc4ccccc4s3)c(C)c2)c1
COc1ccc2nc(NC(=O)c3ccccc3C(=O)O)sc2c1
CN(C)S(=O)(=O)c1ccc(C(=O)Nc2ccccc2C(=O)O)cc1
O=C(COC(=O)c1ccccc1[N+](=O)[O-])c1ccc2c(c1)OCO2
CN(C)S(=O)(=O)c1ccc(C(=O)Nc2cccc(C(=O)O)c2)cc1
COc1cc(OC)cc(C(=O)Nc2ccccc2-c2nc3ccccc3s2)c1
CC(=O)Oc1ccc(C(=O)Nc2ccccc2C(=O)Nc2ccc(C(=O)O)cc2)cc1
COc1ccc(-c2nc3ccccc3s2)cc1NC(=O)c1ccc(F)cc1
O=C(Nc1ccccc1C(=O)O)c1ccc(NC(=O)C2CC2)cc1
Cc1cccc(NS(=O)(=O)c2cccc(C(=O)Nc3cccc(C(=O)O)c3)c2)c1
Cc1ccc(C(=O)Nc2ccc(C(=O)O)cc2)cc1S(=O)(=O)Nc1ccccc1
O=C(Nc1ccccc1C(=O)O)c1cccc(S(=O)(=O)N2CCCC2)c1
COc1cccc(OC)c1C(=O)Nc1cccc(C(=O)Nc2cccc(C(=O)O)c2)c1
O=C(Nc1ccccc1C(=O)O)c1cc(S(=O)(=O)Nc2cccc(F)c2)ccc1Cl
Cc1ccc(S(=O)(=O)N2CCOCC2)cc1C(=O)Nc1ccccc1C(=O)O
Cc1ccc(C(=O)Nc2ccc(C(=O)O)cc2)cc1S(=O)(=O)NCc1ccccc1
COc1cc(C(=O)Nc2cc(C)c(O)c(-c3nc4ccccc4s3)c2)cc(OC)c1OC
O=C(Nc1ccccc1C(=O)O)c1ccc(NC(=O)C2CCCCC2)cc1
Cc1cccc(C(=O)Nc2ccc(-c3nc4ccccc4s3)cc2Cl)c1
COc1ccc(C(=O)Nc2ccccc2-c2nc3ccccc3s2)c(OC)c1
COc1ccc(NS(=O)(=O)c2cccc(C(=O)Nc3ccccc3C(=O)O)c2)cc1
O=C(Nc1ccccc1C(=O)O)c1cccc(S(=O)(=O)Nc2ccc(Br)cc2)c1
Cc1ccc(S(=O)(=O)N2CCN(C(=O)c3ccccc3-c3nc4ccccc4s3)CC2)c(C)c1
COc1ccc2nc(NC(=O)CCc3nc(-c4ccccc4F)no3)sc2c1
O=C(Cc1ccccc1)Nc1ccc(C(=O)Nc2ccccc2C(=O)O)cc1
